Compound activity from PubChem BioAssay.
Most compounds without a hit are left out; they make up all but 14% or so of the library.
CRE-bla Fsk: CRE-bla signaling modulation under forskolin stimulation; Potency, µM (series often up to 38.2 µM), most hits filed as activators; 71,000 tested, 2.5% active; CHO CRE-bla reporter (cAMP response element driving beta-lactamase), forskolin EC10, beta-lactamase ratio; AID 662; active = well fitted activation curve with a large enough effect in the signal ratio, with a control signal flat, not every such curve was filed as active; inconclusive = small, poorly fitted or top-dose-only effect, or effect the other way, or a change in a side signal; the % refers to the signal ratio
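The 460nm/530nm emission ratio after CCF4 loading defined %Activity, from which AC50 values were obtained. CRE-bla CHO cells received compound dilution series together with an EC10 level of NKH 477 for 3 hours at 37 degrees Celsius.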
AID923: qHTS Assay for Allosteric/Competitive Inhibitors of Caspase-1: Spectroscopic Profiling in AFC Spectral Region; Potency, µM (titrated, usually from 57.5 µM), most hits filed as activators; AID 923, 2007; compound fluorescence, AFC spectral region (405/520 nm); 75,000 tested, 1.1% active
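Titrations up to 57 uM read every 20 sec for 3 min (405/520 nm) with 50 nM caspase 1 and 5 uM Ac-WEHD-AFC, pH 7.5 HEPES buffer. Fluorescence-vs-time intercept gave baseline, scaled against on-plate AFC standard.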
HSD17B inhib: HSD17B dehydrogenase inhibition | Q99714 | recombinant HSD17B10, NADH fluorescence kinetic | Potency, µM (titrated, usually from 57.1 µM), actives largely listed as inhibitors | 75,000 tested, 7.6% active | AID 893;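 note: the protocol describes HADH2 (HSD17B10) and not the HSD17B4 of the title; nearly all actives have a fitted effect of over 70% in size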
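20 nM HADH2, pH 9.0 Tris/Tween; cpd preinc 15 min RT; start w/ 1 mM NAD+ + 90 uM b-hydroxybutyryl-CoA; kinetic fluor ex360/em450 q30s x 4 min; delta last-first.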
A350 fluor: compounds fluorescent in Alexa 350 spectral region. AID 590. Compound autofluorescence, 340/450 nm, Alexa 350 dye-equivalents; hits give high values. max dye-equivalent concentration, M. 59,000 tested, 11% active; in the data active = max dye-equivalent concentration above about 10 nM; inconclusive = mostly about 1.1 nM to 9.6 nM
4MU fluor: compound fluoresces in the 4-MU spectral region; AID 589; compound autofluorescence, 340/450 nm, 4-MU equivalents; hits give high values; 59,000 tested, 11% active; max dye-equivalent concentration, M; in the data active = max dye-equivalent concentration above about 10 nM; inconclusive = mostly about 1.1 nM to 9.6 nM
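Intrinsic fluorescence at 340/450 nm (ex/em) was read after 15 min at room temperature in pH 8.0, 100 mM Tris. Each compound concentration expressed as 4-MU-equivalent concentration from a six-point 4-MU standard series on each plate.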
HADH2 inhib: HADH2 (human) dehydrogenase inhibition. recombinant HADH2, NADH fluorescence, beta-hydroxybutyryl-CoA. Potency, µM (top dose mostly 57.1 µM), most hits filed as inhibitors. 73,000 tested, 3.4% active. AID 886; note: nearly all actives have a fitted effect of over 60% in size
Target sequence (Q99714 whole entry, looked up, one chain of several): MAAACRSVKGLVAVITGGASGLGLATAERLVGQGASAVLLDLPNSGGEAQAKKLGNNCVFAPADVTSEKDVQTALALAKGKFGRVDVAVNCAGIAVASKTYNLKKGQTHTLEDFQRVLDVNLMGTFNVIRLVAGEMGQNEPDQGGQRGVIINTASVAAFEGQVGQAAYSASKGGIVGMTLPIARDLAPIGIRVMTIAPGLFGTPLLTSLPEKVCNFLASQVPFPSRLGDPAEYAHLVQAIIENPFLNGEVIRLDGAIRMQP
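Buffer 100 mM Tris-HCl pH 9.0/0.01% Tween-20; HADH2 20 nM; NAD+ 1 mM; beta-hydroxybutyryl-CoA 90 uM (all final). 15 min cpd preincubation, RT.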
Hits are given with their value; - = inactive; ? = inconclusive; . = no result shown; [ ] = dose if it differs, or a comment. Unless noted, calls come from the whole dose curve; as a rule, active = well fitted curve in the direction sought with a large enough effect; inconclusive = small, poorly fitted or top-dose-only effect, or another doubt; inactive = no such curve, though single readings can be large; an effect the other way counts as inactive or inconclusive.

SMILES | CRE-bla Fsk | AID923 | HSD17B inhib | A350 fluor | 4MU fluor | HADH2 inhib
O=C(C[C@@H](C(=O)O)N1CCOCC1)c1ccccc1 | ? | -[11.5 µM] | -[11.4 µM] | - | - | ?
CC(=O)Nc1c(I)cc(I)c(C(=O)O)c1I | . | - | - | . | . | .
Cc1ccc(OCCN2C(=O)c3ccccc3C2=O)c(C)c1 | - | - | - | - | - | -
O=C1c2sc3nc4c(c(=O)n3c2C(=O)N1c1ccccc1)CCC4 | - | - | - | ? | ? | ?
COc1cccc(N(C(C)=O)c2nc(C)cc(C)c2C#N)c1 | - | - | - | 2.1e-08M | 2e-08M | -
COc1ccc(-n2c(CSc3nc(C)cc(C)n3)nnc2SCC(=O)Nc2nccs2)cc1 | - | - | - | 1.4e-08M | 1.5e-08M | -
C[N+]1(C)CCO[C@](O)(c2ccccc2)C1 | ? | -[11.5 µM] | -[11.4 µM] | - | - | -[11.4 µM]
O=C1CCCN1CCCn1cnc2c([nH]c3ccc(F)cc32)c1=O | ? | - | 25µM | ? | ? | ?
Cc1cc(N2CCOCC2)nc2ccc(Cc3ccc4nc(N5CCOCC5)cc(C)c4c3)cc12 | -[7.6 µM] | -[11.5 µM] | -[11.4 µM] | 2.86e-08M | 2.69e-08M | -[11.4 µM]
COc1ccc(-c2noc(CCC(=O)NCCN(C)Cc3ccccc3)n2)cc1 | ? | - | - | - | - | -
O=C(Nc1ccc2c(c1)C(=O)N(C1CCCCC1)C2=O)C1CCCO1 (stereo unspecified) | ? | - | 25µM | 1.9e-07M | 2e-07M | 25µM
CCN1CCN(c2cc(C)c3cc(NC(=O)Cc4ccc(OC)c(OC)c4)ccc3n2)CC1 | - | - | 31.6µM | . | . | 25.1µM
O=c1c(O)cc(C2Oc3cc(O)cc(O)c3CC2O)cc2c(C3Oc4cc(O)cc(O)c4CC3O)cc(O)c(O)c12 (stereo unspecified) | . | - | 7.9µM | . | . | .
CC(=O)c1cc2c(cc1NS(=O)(=O)c1ccc(C)cc1)OCCO2 | - | - | - | 1.1e-08M | ? | -
Cc1ccc(C(=O)CC(C(=O)O)n2cccn2)cc1 (stereo unspecified) | - | - | - | - | - | -
CCOc1ccccc1NC(=O)CCC(=O)Nc1ccc2nc(N3CCN(C)CC3)cc(C)c2c1 | ? | - | 25.1µM | 2.63e-07M | 2.28e-07M | ?
CCCCCCCCCCCCCCCC(=O)NC(C)C | - | - | - | . | . | -
CCOC(=O)N1CCC(NC(=O)CS(=O)(=O)Cc2nc(-c3cccc(OC)c3)oc2C)CC1 | - | - | - | - | - | -
COc1ccc2nc3oc(C(=O)NC4CCN(Cc5ccccc5)CC4)cc3cc2c1 | ? | - | 3.16µM | 7.16e-08M | 6.77e-08M | -
O=C(N1CCCC1)N1CCN(c2ncnc3c(-c4ccc(Cl)cc4)nsc23)CC1 | - | - | - | ? | 1e-08M | -
Cc1cc(NC(=O)c2cc(-c3cccs3)nc3ccccc23)no1 | ? | - | 31.6µM | . | . | -
CCCOc1ccc2oc(=O)c3c(c2c1)CCCN3C(=O)CN(C)Cc1ccccc1 | ? | - | - | 3.4e-08M | 2.7e-08M | -
CCCCN(C)CCCNC(=O)CC1Oc2ccccc2NC1=O (stereo unspecified) | - | - | - | . | . | ?
COC(=O)[C@@]1(Cc2ccc(OC)cc2)[C@H]2c3cc(C(=O)N(C)C)n(Cc4ccc(OC)c(OC)c4)c3C[C@H]2CN1C(=O)c1ccccc1 | ? | - | - | . | . | -
CCc1ccc(S(=O)(=O)Nc2ccc(O)c(C(=O)O)c2)cc1 | . | - | - | . | . | -
SMILES | CRE-bla Fsk | AID923 | HSD17B inhib | A350 fluor | 4MU fluor | HADH2 inhib
O=c1c(CCc2ccccc2)nc2cnc(N3CCOCC3)nc2n1C1CC1 | ? | - | - | ? | ? | -
C[C@@H]1CC2(OC(O)[C@]3(C)O[C@H]23)O[C@H]2C[C@@]3(C)[C@@H]4CC[C@H]5C(C)(C)C(O[C@@H]6OC[C@@H](O)[C@H](O)[C@H]6O)CC[C@@]56C[C@@]46CC[C@]3(C)[C@@H]12 (stereo partly specified) | - | - | - | . | . | -
Cc1nc2c(O)cccc2c(=O)[nH]1 | - | - | - | . | . | -
c1ccc(Nc2nc(-c3ccoc3)nc3ccccc23)cc1 | ? | - | ? | - | - | -
COc1cccc2c1C(=O)CC(c1ccccc1)O2 (stereo unspecified) | . | - | 32µM | . | . | .
NCCNc1cccc2ccccc12 | - | - | 32µM | . | . | -
Cc1cc(N2CCOCC2)nc(SCC(=O)c2ccc(Cl)cc2)n1 | 10µM | - | - | - | - | -
CCOC(=O)C1=C(C)N(C)C(C)=C(C(=O)OCC)C1c1cccnc1 | ? | - | - | 1.1e-08M | ? | -
Cc1cc(C)c2nc(-c3ccccn3)cc(C(=O)Nc3cc(C)on3)c2c1 | - | - | 25.1µM | 2.89e-08M | 3.77e-08M | ?
Cc1ccccc1N1C(=O)c2sc3nc4c(c(=O)n3c2C1=O)CCC4 | - | - | - | . | . | 25.1µM
CC(C)=CCC/C(C)=C/CO/N=C1/C[C@@H](O)[C@@H](O)[C@@H]2[C@@H]3C(=O)N(c4cccc(Oc5ccccc5)c4)C(=O)[C@H]3CC[C@@H]12 | . | -[11.5 µM] | -[11.4 µM] | . | . | -[11.4 µM]
O=C(c1ccccc1F)N(Cc1ccccc1)C1CCS(=O)(=O)C1 (stereo unspecified) | - | - | - | - | - | -
O=C1[C@H]2[C@H]3[C@H](O)[C@H](O)C/C(=N/OC[C@@H](O)COCc4ccco4)[C@H]3CC[C@@H]2C(=O)N1c1cccc(Oc2ccccc2)c1 | . | -[11.5 µM] | -[11.4 µM] | . | . | -[11.4 µM]
O=C(N[C@@]1(C(=O)O)C[C@@H]1c1ccccc1)c1ccccc1 | -[7.6 µM] | -[11.5 µM] | -[11.4 µM] | - | - | -[11.4 µM]
N#Cc1ccc(CN2CCC3(CC2)CCN(C(=O)c2ccncc2)CC3)cc1 | - | - | - | - | - | -
COc1ccccc1OCc1nc2c3c(-c4ccccc4)c(-c4ccccc4)oc3ncn2n1 | - | - | - | ? | ? | -
COc1ccc(-c2cc3nc(C4CCN(C(=O)OC(C)(C)C)CC4)c(C(=O)O)cn3n2)cc1 | ? | - | ? | ? | 3e-08M | -
CCn1c(Cn2nnc(-c3ccccc3)n2)nnc1SCC(=O)Nc1ccc(N(C)C)cc1 | - | - | - | - | - | -
Cc1cc(N2CCN(C)CC2)nc2ccc(NC(=O)c3ccc4c(c3)OCO4)cc12 | - | - | - | 2.37e-08M | 1.94e-08M | -
CCOC(=O)CN(C(=O)CSc1nnc(-c2ccncc2)n1CCCN(C)C)c1ccccc1 | - | - | - | 3.5e-08M | 3.9e-08M | -
CN1C(=O)c2ccccc2C(C(=O)NCC2CCCO2)C1c1c[nH]c2ccccc12 (stereo unspecified) | - | - | - | - | - | -
CC(=O)Nc1ccc(Oc2cc(C#N)c(C#N)cc2N2CCCCCC2)cc1 | - | - | ? | 2.6e-08M | 3.5e-08M | ?
FC(F)(F)c1cc(CN2CCC3(CCNCC3)CC2)cc(C(F)(F)F)c1 | - | - | - | - | - | -
CC(C)OCCCNC(=O)CCc1nc(-c2ccccc2)no1 | - | - | - | ? | 1e-08M | -
Cc1cc2ccccc2c[n+]1CC(O)C[n+]1cc2ccccc2cc1C | -[7.6 µM] | -[11.5 µM] | ? | 1.03e-08M | 1.01e-08M | -[11.4 µM]
CCN1CCCC1Cn1cnc2c([nH]c3ccc(C)cc32)c1=O (stereo unspecified) | . | . | . | 1.6e-08M | 1.4e-08M | .
COc1ccc(-c2n[nH]c(C(F)(F)F)c2-c2cc3ccccc3o2)c(O)c1 | - | - | 25µM | - | - | -
C[C@H]1CN(CCO)CCN1c1ccccc1 | -[7.6 µM] | -[11.5 µM] | -[11.4 µM] | ? | ? | -[11.4 µM]
CN1CCCCc2c1nc1c(c2N)CCCC1 | - | - | - | - | - | -
